Measured values published in PubChem BioAssay (NCATS).
Results filed as inconclusive are left out. Calls of active or inactive are those of the source. Unless noted, calls come from the whole dose curve; as a rule, active = well fitted curve in the direction sought with a large enough effect; inconclusive = small, poorly fitted or top-dose-only effect, or another doubt; inactive = no such curve, though single readings can be large; an effect the other way counts as inactive or inconclusive.

Experiments:
[1] = qHTS assay for measurement of the activity of small molecule inhibitors on Zika virus induced Caspase-3 activity in human iPSC derived neural progenitor cells (hNPCs) (AID 1224857); note: % of control where 0% means no effect; nearly all actives have a fitted effect of over 65% in size
Procedure, shortened: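 Values are percent inhibition of virus-induced caspase-3/7 signal, scaled between uninfected cells and ZIKV-infected cells. Infection used 2 FFU/cell for 6 h after 1 h compound exposure.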

[2] = qHTS assay for measurement of the activity of small molecule inhibitors on Zika virus induced Caspase-3 activity in human astrocytoma cells (AID 1224859);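 note: plate controls were ZIKV-infected untreated cells for no effect and uninfected cells for full effect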
Procedure, shortened: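 Compound added 1 h pre-infection; ZIKV 2 FFU/cell on SNB-19 cells, 6 h, 37 C/5% CO2. Caspase-Glo 3/7 luminescence; values as % inhibition of ZIKV-induced caspase activity.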

[3] = Natriuretic polypeptide receptor (hNpr1) antagonism - Pilot counterscreen GloSensor control cell line (AID 1347045; calls by dose curve; note: potency is the fitted concentration of half-maximal effect)
Procedure, shortened: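 HEK293 cells carrying the GloSensor cGMP sensor (GIP/pGS-40F) were loaded with 2% GloSensor reagent for 2 h, exposed to compounds for 30 min, and then stimulated with 50 uM sodium nitroprusside for 20 min at room temperature.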

[4] = biological target: Atrial natriuretic peptide receptor 1 (Homo sapiens) (UniProt P16066); experiment: Natriuretic polypeptide receptor (hNpr1) antagonism - Pilot screen (AID 1347049; calls by dose curve;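 note: agonist-evoked cGMP luminescence read 20 min after hNppA addition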; note: potency is the fitted concentration of half-maximal effect)
Procedure, shortened: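 HEK293 cells expressing hNpr1 and GloSensor cGMP luciferase, 1500/well, loaded with 2% GloSensor reagent 2 h, compound 30 min at room temperature; luminescence read before and 20 min after 0.1 nM hNppA stimulation.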

[5] = biological target: Atrial natriuretic peptide receptor 2 (Homo sapiens) (UniProt P20594); experiment: Natriuretic polypeptide receptor (hNpr2) antagonism - Pilot subtype selectivity assay (AID 1347050; calls by dose curve; note: potency is the fitted concentration of half-maximal effect)
Procedure, shortened: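 HEK293 cells expressing hNpr2 and a GloSensor cGMP luciferase sensor, 1500/well, preloaded 2 h with 2% GloSensor reagent, compound 30 min, then 1 nM hNppC for 20 min. Antagonism from luminescence after versus baseline pre-read; LOPAC in 1:5 titrations.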

[6] = NS1 protein of Zika virus - qHTS assay to identify small molecule inhibitors in human HEK 293 cells (AID 1347053);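 note: series mostly up to about 46 µM; plate controls were infected untreated cells for no effect and uninfected cells for full effect; nearly all actives have a fitted effect of over 55% in size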
Procedure, shortened: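 Following 20 h seeding, HEK 293 cells took compound, then 1 h later ZIKV MR766 (MOI = 0.5). Incubation ran 24 h at 37 C before TR-FRET detection of NS1; a drop in signal indicates inhibition.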

[7] = biological target: Hexokinase-4 (Homo sapiens) + Glucokinase regulatory protein (Homo sapiens) (UniProt P35557+Q14397); experiment: qHTS assay for inhibitors of recombinant human GCK-GKRP interaction: HTRF assay (AID 743207);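 note: 0% = DMSO with GCK present and -100% = DMSO wells lacking GCK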
Procedure, shortened: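 5 nM GST-GCK + 5 nM FLAG-GKRP + 2 uM S6P, pH 7.1 buffer (25 mM Hepes, 2 mM MgCl2, 25 mM KCl, 1 mM DTT, Tween/BSA); pin-transferred cpd; anti-FLAG XL665/anti-GST K; 60 min RT; HTRF.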

[8] = qHTS Assay for Identifying Gametocytocidal Compounds (AID 743244);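 note: % is set by controls: 0 for no effect and ±100 for the full control effect; actives lower the fluorescent signal which means gametocytes are killed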; conditions: P. falciparum 3D7 stage III-V gametocytes, alamarBlue, 72 h; max response: active compounds read low
Procedure, shortened: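 Stage III–V gametocytes of P. falciparum 3D7 were seeded at 20,000 cells/well onto pre-dispensed compounds. After 72 h, 37 °C, 5% CO2, alamarBlue was added for another 24 h.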

[9] = qHTS assay for cell viability of the p53RE-bla HCT-116 cell line (AID 743292); note: % is set by controls: 0 for no effect and ±100 for the full control effect; nearly all actives have a fitted effect of over 55% in size
Procedure, shortened: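 Quantitative high-throughput format: compounds in DMSO were pinned onto p53RE-bla HCT-116 cells (4,000/well) and incubated 16 h at 37 C. Total intracellular ATP, read by CellTiter-Glo luminescence, reflects viable cell number.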

Chain of Atrial natriuretic peptide receptor 2 (Homo sapiens) (P20594 whole entry, looked up): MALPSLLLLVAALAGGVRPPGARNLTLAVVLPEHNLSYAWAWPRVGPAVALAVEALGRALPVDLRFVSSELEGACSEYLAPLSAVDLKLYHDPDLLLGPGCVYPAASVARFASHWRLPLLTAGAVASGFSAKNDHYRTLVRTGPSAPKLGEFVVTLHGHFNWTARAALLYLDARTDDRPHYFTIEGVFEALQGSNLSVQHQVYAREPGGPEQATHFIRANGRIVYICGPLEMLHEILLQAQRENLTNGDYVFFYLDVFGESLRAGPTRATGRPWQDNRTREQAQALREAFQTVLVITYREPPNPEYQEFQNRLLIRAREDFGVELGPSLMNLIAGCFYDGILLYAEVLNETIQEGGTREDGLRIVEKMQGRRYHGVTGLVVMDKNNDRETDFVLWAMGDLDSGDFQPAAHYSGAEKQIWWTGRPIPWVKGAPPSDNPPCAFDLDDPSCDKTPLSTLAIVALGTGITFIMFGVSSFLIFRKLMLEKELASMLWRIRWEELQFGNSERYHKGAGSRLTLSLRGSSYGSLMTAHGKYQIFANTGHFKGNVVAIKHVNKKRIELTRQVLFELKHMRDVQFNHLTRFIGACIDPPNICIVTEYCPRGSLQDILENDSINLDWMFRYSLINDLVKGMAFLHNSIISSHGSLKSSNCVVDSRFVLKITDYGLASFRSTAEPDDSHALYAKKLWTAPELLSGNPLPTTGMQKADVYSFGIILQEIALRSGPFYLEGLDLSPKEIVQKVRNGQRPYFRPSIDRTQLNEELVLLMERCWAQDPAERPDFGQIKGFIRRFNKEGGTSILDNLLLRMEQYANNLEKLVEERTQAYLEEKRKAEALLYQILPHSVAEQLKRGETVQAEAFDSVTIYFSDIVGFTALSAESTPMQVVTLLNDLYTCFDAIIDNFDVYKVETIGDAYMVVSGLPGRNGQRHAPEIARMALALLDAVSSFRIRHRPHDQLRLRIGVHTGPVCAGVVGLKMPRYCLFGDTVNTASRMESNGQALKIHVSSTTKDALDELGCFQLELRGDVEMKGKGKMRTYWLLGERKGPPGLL
Chain of Atrial natriuretic peptide receptor 1 (Homo sapiens) (P16066 whole entry, looked up): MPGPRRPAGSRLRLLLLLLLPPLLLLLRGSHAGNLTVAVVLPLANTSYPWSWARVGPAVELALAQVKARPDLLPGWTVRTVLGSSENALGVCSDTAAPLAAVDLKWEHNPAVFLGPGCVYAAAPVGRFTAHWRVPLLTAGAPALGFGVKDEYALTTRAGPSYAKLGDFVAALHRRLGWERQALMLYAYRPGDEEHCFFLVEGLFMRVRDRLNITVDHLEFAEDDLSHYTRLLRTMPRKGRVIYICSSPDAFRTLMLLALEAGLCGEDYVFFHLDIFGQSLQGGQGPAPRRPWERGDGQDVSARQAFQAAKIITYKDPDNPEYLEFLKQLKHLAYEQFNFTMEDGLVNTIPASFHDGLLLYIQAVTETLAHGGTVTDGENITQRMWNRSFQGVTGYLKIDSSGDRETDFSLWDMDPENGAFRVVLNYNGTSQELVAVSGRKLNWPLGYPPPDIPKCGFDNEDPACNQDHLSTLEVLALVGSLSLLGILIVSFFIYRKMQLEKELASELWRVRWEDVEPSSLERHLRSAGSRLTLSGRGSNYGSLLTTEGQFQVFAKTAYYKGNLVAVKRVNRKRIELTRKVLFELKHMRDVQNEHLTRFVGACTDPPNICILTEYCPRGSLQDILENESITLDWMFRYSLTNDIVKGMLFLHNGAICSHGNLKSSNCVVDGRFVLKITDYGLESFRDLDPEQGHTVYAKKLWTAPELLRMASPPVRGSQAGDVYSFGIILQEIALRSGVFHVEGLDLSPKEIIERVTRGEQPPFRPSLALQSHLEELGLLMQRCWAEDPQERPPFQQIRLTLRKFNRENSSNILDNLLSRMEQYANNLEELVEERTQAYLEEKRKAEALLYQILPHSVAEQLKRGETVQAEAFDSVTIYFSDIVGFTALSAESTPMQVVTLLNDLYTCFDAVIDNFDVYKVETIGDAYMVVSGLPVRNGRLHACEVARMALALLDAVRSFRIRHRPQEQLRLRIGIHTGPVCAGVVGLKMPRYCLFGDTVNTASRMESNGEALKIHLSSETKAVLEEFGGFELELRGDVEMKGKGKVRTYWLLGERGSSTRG
Chain of Hexokinase-4 (Homo sapiens) + Glucokinase regulatory protein (Homo sapiens) (P35557 whole entry, looked up): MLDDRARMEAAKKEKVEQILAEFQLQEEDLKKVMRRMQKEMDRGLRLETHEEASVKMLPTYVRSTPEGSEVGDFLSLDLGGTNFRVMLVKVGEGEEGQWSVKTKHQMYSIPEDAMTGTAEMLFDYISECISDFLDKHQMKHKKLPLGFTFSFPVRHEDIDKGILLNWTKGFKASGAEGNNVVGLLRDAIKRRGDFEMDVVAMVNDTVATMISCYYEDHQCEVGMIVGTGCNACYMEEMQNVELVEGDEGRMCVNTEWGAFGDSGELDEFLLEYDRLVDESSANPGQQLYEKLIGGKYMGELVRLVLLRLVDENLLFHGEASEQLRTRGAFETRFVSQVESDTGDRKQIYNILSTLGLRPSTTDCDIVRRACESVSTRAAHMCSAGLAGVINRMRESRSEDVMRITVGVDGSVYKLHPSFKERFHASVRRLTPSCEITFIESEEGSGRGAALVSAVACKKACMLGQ
Chain of Hexokinase-4 (Homo sapiens) + Glucokinase regulatory protein (Homo sapiens) (Q14397 whole entry, looked up): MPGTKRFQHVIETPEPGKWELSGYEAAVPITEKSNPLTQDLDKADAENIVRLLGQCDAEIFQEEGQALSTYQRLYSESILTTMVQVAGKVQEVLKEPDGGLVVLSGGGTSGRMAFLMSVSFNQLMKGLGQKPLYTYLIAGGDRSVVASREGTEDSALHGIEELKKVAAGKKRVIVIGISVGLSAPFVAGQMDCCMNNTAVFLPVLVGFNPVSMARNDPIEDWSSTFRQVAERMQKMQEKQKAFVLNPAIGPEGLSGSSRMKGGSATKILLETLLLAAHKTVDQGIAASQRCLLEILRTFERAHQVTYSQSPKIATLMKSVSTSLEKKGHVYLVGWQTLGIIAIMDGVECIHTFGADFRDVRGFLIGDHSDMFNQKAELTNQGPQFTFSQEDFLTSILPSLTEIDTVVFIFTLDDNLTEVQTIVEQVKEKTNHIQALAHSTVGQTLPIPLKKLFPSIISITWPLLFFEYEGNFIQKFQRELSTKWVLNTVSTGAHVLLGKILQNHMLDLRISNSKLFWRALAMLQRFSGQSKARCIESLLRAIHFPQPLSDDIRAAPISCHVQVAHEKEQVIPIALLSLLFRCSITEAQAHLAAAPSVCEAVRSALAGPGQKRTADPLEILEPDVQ

c1ccc2cc(CC3=NCCN3)ccc2c1
inactive: Potency [1] | outcome [2] | Potency [3] | Potency [4] | Potency [5] | outcome [6]

COc1ccc2[nH]c3c(c2c1)CCNC3
inactive: outcome [7] | max response [8] -9.37% | Potency [1] | outcome [2] | Potency [3] | Potency [4] | Potency [5] | outcome [6]

Cc1[nH]c2ccc(O)cc2c1CCN
inactive: Potency [1] | outcome [2] | Potency [3] | Potency [4] | Potency [5] | outcome [6]

CCCN1CCC[C@@H](c2cccc(O)c2)C1
inactive: Potency [1] | outcome [2] | Potency [3] | Potency [4] | Potency [5] | outcome [6]

CCCN1CC[C@@H]2c3cc(O)ccc3CC[C@@H]21
inactive: outcome [7] | max response [8] 20.4% | Potency [1] | outcome [2] | Potency [3] | Potency [4] | Potency [5] | outcome [6]

O=S1(=O)N(CCN2CC=C(c3c[nH]c4cc(F)ccc34)CC2)c2cccc3c2N1CCC3
inactive: Potency [1] | outcome [2] | Potency [3] | Potency [4] | Potency [5] | outcome [6]

O=[N+]([O-])c1ccc2nc(N3CCNCC3)ccc2c1
inactive: outcome [7] | Potency [1] | outcome [2] | Potency [3] | Potency [4] | Potency [5] | outcome [6]

CCOC(=O)c1ncn2c1[C@@H]1CCCN1C(=O)c1cc(OC)ccc1-2
inactive: outcome [7] | max response [8] -1.18% | Potency [1] | outcome [2] | Potency [3] | Potency [4] | Potency [5] | outcome [6]

CC(C)(C)c1o[nH]c(=O)c1CC(N)C(=O)O (centres undefined)
inactive: outcome [7] | max response [8] 2.4% | Potency [1] | outcome [2] | Potency [3] | Potency [4] | Potency [5] | outcome [6]

CC(C)(O)[C@@H]1[C@H]2OC(=O)[C@@H]1[C@]1(O)C[C@H]3O[C@]34C(=O)O[C@H]2[C@]14C (tested in a mixture with another compound)
inactive: Potency [1]

Clc1cc(I)cc(Cl)c1NC1=NCCN1
inactive: outcome [7] | max response [8] 44.8% | Potency [1] | outcome [2] | Potency [3] | Potency [4] | Potency [5] | outcome [6]

NCCc1c[nH]c2ccc(C(N)=O)cc12
inactive: max response [8] 47.6% | Potency [1] | outcome [2] | Potency [3] | Potency [4] | Potency [5] | outcome [6]

CC(C)(C)c1cc(C=C(C#N)C#N)cc(C(C)(C)C)c1O
active: Potency [3] 131 nM | Potency [4] 301 nM | Potency [5] 414 nM
inactive: outcome [7] | Potency [1] | outcome [2]

CC(=O)NBr
inactive: outcome [7] | max response [8] 10.7% | Potency [1] | outcome [2] | Potency [3] | Potency [4] | Potency [5] | outcome [6]

CCCN(CCC)[C@@H]1CCc2cccc(O)c2C1
inactive: outcome [7] | Potency [1] | outcome [2] | Potency [3] | Potency [5] | outcome [6]

C[N+](C)(C)CC#CCN1CCCC1=O
inactive: outcome [7] | max response [8] -2.31% | Potency [1] | outcome [2] | Potency [3] | Potency [4] | Potency [5] | outcome [6]

CN1CCc2cc(O)cc3c2[C@H]1Cc1ccc(O)c(O)c1-3
inactive: max response [8] 32.9% | Potency [1] | outcome [2] | Potency [3] | Potency [4] | Potency [5] | outcome [6]

Cc1sc2ccccc2c1CC1=NCCN1
inactive: max response [8] 25.3% | Potency [1] | outcome [2] | Potency [3] | Potency [4] | Potency [5] | outcome [6]

NNC(N)=O
inactive: outcome [7] | Potency [9] | Potency [1] | outcome [2] | Potency [3] | Potency [4] | Potency [5] | outcome [6]

NCC(O)c1cc(O)c(O)cc1F (centres undefined)
inactive: outcome [7] | max response [8] 20.1% | Potency [1] | outcome [2] | Potency [3] | Potency [4] | Potency [5] | outcome [6]

CC(C)NP(=O)(NC(C)C)OP(=O)(NC(C)C)NC(C)C
inactive: outcome [7] | max response [8] 7.64% | Potency [1] | outcome [2] | Potency [3] | Potency [4] | Potency [5] | outcome [6]

CC(N)Cc1c[nH]c2ccc(O)cc12 (centres undefined)
inactive: max response [8] 20.7% | Potency [1] | outcome [2] | Potency [3] | Potency [4] | Potency [5] | outcome [6]

Clc1ccc(N2CC3CCC(C2)N3)nn1
inactive: outcome [7] | max response [8] 23.5% | Potency [1] | outcome [2] | Potency [3] | Potency [4] | Potency [5] | outcome [6]

NNC(=O)c1ccc(O)cc1
inactive: outcome [7] | max response [8] 7.91% | Potency [1] | outcome [2] | Potency [3] | Potency [4] | Potency [5]

N[C@@]1(C(=O)O)CC[C@@H](C(=O)O)C1
inactive: outcome [7] | max response [8] 13.5% | Potency [1] | outcome [2] | Potency [3] | Potency [5] | outcome [6]

OC1CCCCC1N1CCC(c2ccccc2)CC1 (centres undefined)
inactive: outcome [7] | max response [8] 6.56% | Potency [1] | outcome [2] | Potency [3] | Potency [4] | Potency [5] | outcome [6]

NCCc1ccc(S(=O)(=O)F)cc1
inactive: max response [8] 22.8% | Potency [1] | outcome [2] | Potency [3] | Potency [4] | Potency [5] | outcome [6]
